Measured values as given in the supplement of paper PMC3545927.
The other results are listed elsewhere or left out. No count for the full screen is at hand.

Target: furin, P09958
Experiment: furin cleavage Z-score vs untreated control; higher = more cleavage, active = 3.5 or more, inactive = 1 or less, 8 variable residues between constant flanks
In short: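 Magnetic beads held 8-mer peptides by the N-terminus, each fused to a cDNA oligonucleotide, and purified furin was added for 7.5, 15 or 30 min. Released DNA was sequenced after PCR adapter tagging. The cleavage Z-score is the log count relative to furin-free reactions, lowess-adjusted and divided by median absolute deviation.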
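Note: purified furin at 1:10 enzyme:substrate in 50 mM HEPES pH 7.5.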

furin, P09958, sequence (P09958 whole entry): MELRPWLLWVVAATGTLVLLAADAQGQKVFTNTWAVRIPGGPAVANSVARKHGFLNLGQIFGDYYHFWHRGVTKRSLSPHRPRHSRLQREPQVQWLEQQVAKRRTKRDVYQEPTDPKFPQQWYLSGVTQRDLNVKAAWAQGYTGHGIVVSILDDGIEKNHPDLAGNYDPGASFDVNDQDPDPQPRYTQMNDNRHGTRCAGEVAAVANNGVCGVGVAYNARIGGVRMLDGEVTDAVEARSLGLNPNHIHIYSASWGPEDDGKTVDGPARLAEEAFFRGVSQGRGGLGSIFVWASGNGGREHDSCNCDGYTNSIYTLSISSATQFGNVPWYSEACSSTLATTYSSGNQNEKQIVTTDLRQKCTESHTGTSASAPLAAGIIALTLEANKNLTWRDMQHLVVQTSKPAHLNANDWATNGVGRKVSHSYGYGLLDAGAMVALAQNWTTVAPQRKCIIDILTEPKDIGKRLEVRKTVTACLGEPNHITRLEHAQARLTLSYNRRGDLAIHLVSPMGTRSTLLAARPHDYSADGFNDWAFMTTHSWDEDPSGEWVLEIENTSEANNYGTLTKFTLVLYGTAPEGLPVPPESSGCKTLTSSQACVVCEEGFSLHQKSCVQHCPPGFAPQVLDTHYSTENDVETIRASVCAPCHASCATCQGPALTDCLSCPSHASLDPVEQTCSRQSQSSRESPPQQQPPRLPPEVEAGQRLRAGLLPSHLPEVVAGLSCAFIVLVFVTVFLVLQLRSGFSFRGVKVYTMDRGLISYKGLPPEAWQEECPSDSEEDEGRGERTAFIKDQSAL

B1: HC791 (peptide)
chain: CATLGFGAYMAGNASASA
- furin cleavage Z-score (7.5 min): 0.163 (inactive)
- furin cleavage Z-score (15 min): -1.28 (inactive)
- furin cleavage Z-score (30 min): 0.49 (inactive)

B2: FS-3210 (peptide)
chain: CARSRRPADTAGNASASA
- furin cleavage Z-score (7.5 min): -0.916 (inactive)
- furin cleavage Z-score (15 min): -0.606 (inactive)
- furin cleavage Z-score (30 min): -2.54 (inactive)

B3: FS-1389 (peptide)
chain: CAQPARSVRLAGNASASA
- furin cleavage Z-score (7.5 min): -0.0259 (inactive)
- furin cleavage Z-score (15 min): 0.85 (inactive)
- furin cleavage Z-score (30 min): 0.452 (inactive)

B4: FS-2311 (peptide)
chain: CARSRREASGAGNASASA
- furin cleavage Z-score (7.5 min): 3.7 (active)
- furin cleavage Z-score (15 min): 2.31
- furin cleavage Z-score (30 min): 2.33

B5: FS-1573 (peptide)
chain: CASSSRDPRAAGNASASA
- furin cleavage Z-score (7.5 min): -1.14 (inactive)
- furin cleavage Z-score (15 min): 0.526 (inactive)
- furin cleavage Z-score (30 min): 1.07

B6: FS-2643 (peptide)
chain: CARARRDPRAAGNASASA
- furin cleavage Z-score (7.5 min): 9.64 (active)
- furin cleavage Z-score (15 min): 9.59 (active)
- furin cleavage Z-score (30 min): 9.18 (active)

B7: FS-1673 (peptide)
chain: CAKSARSVRAAGNASASA
- furin cleavage Z-score (7.5 min): 6.74 (active)
- furin cleavage Z-score (15 min): 6.73 (active)
- furin cleavage Z-score (30 min): 7 (active)

B8: FS-3116 (peptide)
chain: CARVCRCARAAGNASASA
- furin cleavage Z-score (7.5 min): 5.97 (active)
- furin cleavage Z-score (15 min): 5.83 (active)
- furin cleavage Z-score (30 min): 6.08 (active)

B9: FS-811 (peptide)
chain: CAKPAKSARSAGNASASA
- furin cleavage Z-score (7.5 min): -0.364 (inactive)
- furin cleavage Z-score (15 min): -0.316 (inactive)
- furin cleavage Z-score (30 min): 0.253 (inactive)

B10: HC1444 (peptide)
chain: CAVQPEKGGRAGNASASA
- furin cleavage Z-score (7.5 min): -2.15 (inactive)
- furin cleavage Z-score (15 min): -2.12 (inactive)
- furin cleavage Z-score (30 min): -0.412 (inactive)

B11: HC1803 (peptide)
chain: CADAMEECSQAGNASASA
- furin cleavage Z-score (7.5 min): -1.34 (inactive)
- furin cleavage Z-score (15 min): 0.113 (inactive)
- furin cleavage Z-score (30 min): -0.929 (inactive)

B12: HC2065 (peptide)
chain: CAVVCCSMLYAGNASASA
- furin cleavage Z-score (7.5 min): -0.464 (inactive)
- furin cleavage Z-score (15 min): -0.469 (inactive)
- furin cleavage Z-score (30 min): -1.46 (inactive)

B13: HC1190 (peptide)
chain: CATFPINAYTAGNASASA
- furin cleavage Z-score (7.5 min): -0.0204 (inactive)
- furin cleavage Z-score (15 min): -1.04 (inactive)
- furin cleavage Z-score (30 min): -0.568 (inactive)

B14: FS-3183 (peptide)
chain: CARAPRSPRAAGNASASA
- furin cleavage Z-score (7.5 min): 9.2 (active)
- furin cleavage Z-score (15 min): 8.63 (active)
- furin cleavage Z-score (30 min): 8.05 (active)

B15: FS-2251 (peptide)
chain: CARAPRSKVPAGNASASA
- furin cleavage Z-score (7.5 min): 0.556 (inactive)
- furin cleavage Z-score (15 min): 0.0997 (inactive)
- furin cleavage Z-score (30 min): 1.62

B16: FS-3238 (peptide)
chain: CARSRRSYSCAGNASASA
- furin cleavage Z-score (7.5 min): 0.584 (inactive)
- furin cleavage Z-score (15 min): 1.19
- furin cleavage Z-score (30 min): 2.38

B17: FS-2309 (peptide)
chain: CARSLRSQIRAGNASASA
- furin cleavage Z-score (7.5 min): 0.116 (inactive)
- furin cleavage Z-score (15 min): -1.95 (inactive)
- furin cleavage Z-score (30 min): 0.712 (inactive)

B18: FS-3080 (peptide)
chain: CARSGRSIINAGNASASA
- furin cleavage Z-score (7.5 min): -0.514 (inactive)
- furin cleavage Z-score (15 min): 0.929 (inactive)
- furin cleavage Z-score (30 min): 1.74

B19: FS-2819 (peptide)
chain: CARSRRSAFHAGNASASA
- furin cleavage Z-score (7.5 min): 8.26 (active)
- furin cleavage Z-score (15 min): 9.19 (active)
- furin cleavage Z-score (30 min): 8.92 (active)

B20: FS-2546 (peptide)
chain: CARAPRDSDAAGNASASA
- furin cleavage Z-score (7.5 min): -0.983 (inactive)
- furin cleavage Z-score (15 min): 0.168 (inactive)
- furin cleavage Z-score (30 min): 0.352 (inactive)

B21: FS-2383 (peptide)
chain: CARSRRSQINAGNASASA
- furin cleavage Z-score (7.5 min): 1.8
- furin cleavage Z-score (15 min): 3.75 (active)
- furin cleavage Z-score (30 min): 2.57

B22: FS-1794 (peptide)
chain: CARSRRSPRAAGNASASA
- furin cleavage Z-score (7.5 min): 11.3 (active)
- furin cleavage Z-score (15 min): 13.6 (active)
- furin cleavage Z-score (30 min): 9.99 (active)

B23: HC378 (peptide)
chain: CATGWLAGLFAGNASASA
- furin cleavage Z-score (7.5 min): 1
- furin cleavage Z-score (15 min): 1.08
- furin cleavage Z-score (30 min): 0.703 (inactive)

B24: HC1940 (peptide)
chain: CATTPCSGSCAGNASASA
- furin cleavage Z-score (7.5 min): -1.36 (inactive)
- furin cleavage Z-score (15 min): -1.27 (inactive)
- furin cleavage Z-score (30 min): -2.07 (inactive)

B25: HC366 (peptide)
chain: CAVQLINTNGAGNASASA
- furin cleavage Z-score (7.5 min): 0.569 (inactive)
- furin cleavage Z-score (15 min): -1.46 (inactive)
- furin cleavage Z-score (30 min): 0.762 (inactive)

B26: HC1326 (peptide)
chain: CARTVVLTESAGNASASA
- furin cleavage Z-score (7.5 min): 0.659 (inactive)
- furin cleavage Z-score (15 min): 0.273 (inactive)
- furin cleavage Z-score (30 min): -0.545 (inactive)

B27: WN3 (peptide)
chain: CAQKKRGGPAAGNASASA
- furin cleavage Z-score (7.5 min): 0.322 (inactive)
- furin cleavage Z-score (15 min): -1.02 (inactive)
- furin cleavage Z-score (30 min): 0.637 (inactive)

B28: HC1537 (peptide)
chain: CAAASLRAFTAGNASASA
- furin cleavage Z-score (7.5 min): -0.944 (inactive)
- furin cleavage Z-score (15 min): -0.499 (inactive)
- furin cleavage Z-score (30 min): -0.478 (inactive)

B29: FS-203 (peptide)
chain: CATPSRCVRIAGNASASA
- furin cleavage Z-score (7.5 min): 0.645 (inactive)
- furin cleavage Z-score (15 min): -1.67 (inactive)
- furin cleavage Z-score (30 min): -0.417 (inactive)

B30: FS-99 (peptide)
chain: CATPSRAGRAAGNASASA
- furin cleavage Z-score (7.5 min): 3.27
- furin cleavage Z-score (15 min): 3.92 (active)
- furin cleavage Z-score (30 min): 2.86

B31: FS-1152 (peptide)
chain: CAQPARIGRAAGNASASA
- furin cleavage Z-score (7.5 min): 5.34 (active)
- furin cleavage Z-score (15 min): 7.28 (active)
- furin cleavage Z-score (30 min): 7.16 (active)

B32: FS-1425 (peptide)
chain: CATPSRMIRTAGNASASA
- furin cleavage Z-score (7.5 min): 4.04 (active)
- furin cleavage Z-score (15 min): 5.44 (active)
- furin cleavage Z-score (30 min): 5.33 (active)

B33: HC1626 (peptide)
chain: CALLARGGRAAGNASASA
- furin cleavage Z-score (7.5 min): 3.15
- furin cleavage Z-score (15 min): 3.33
- furin cleavage Z-score (30 min): 3.52 (active)

B34: HC1038 (peptide)
chain: CAQKLETFWAAGNASASA
- furin cleavage Z-score (7.5 min): 2.24
- furin cleavage Z-score (15 min): -0.183 (inactive)
- furin cleavage Z-score (30 min): -1.19 (inactive)
